# Records with an inconclusive call do not appear. Calls of active or inactive are those of the source. Rule for the calls: active = hit-call score of the fitted dose curve at least 0.9, where 1 is the maximum; inconclusive = response in the unintended direction; inactive = score below 0.9.
# Experiment: ACEA_ER_AUC_viability: ACEA Biosciences xCELLigence Real-Time Cell Analysis on Estrogen Receptor Agonism for Viability (AID 2283782);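 note: hit means loss of impedance signal meaning reduced cell growth or viability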
# Outline: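 Viability endpoint: reduced impedance area under the curve relative to DMSO, recorded by real-time electrode sensing over ~80 h of continuous exposure. Duplicate plates of T47D in hormone-depleted medium; eight concentrations, 1:4 dilutions, 100 uM maximum.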
SMILES,outcome,AC50
CCOP(=O)(O)C(N)=O,inactive,
CCN(CC)C1CCCCC1,inactive,
O=C(O)C(F)(F)OC(F)(F)C(F)(F)OC(F)(F)C(=O)O,inactive,
ClC(Cl)=C(c1ccc(Cl)cc1)c1ccccc1Cl,inactive,
Nc1ccc([N+](=O)[O-])cc1Cl,inactive,
CC(Cl)CN(C)C (stereo unspecified),,34.9 µM (active)
OCC(F)(F)OC(F)(F)C(F)(F)OC(F)(F)C(F)(F)OC(F)(F)CO,,137 µM (active)
CCOP(=S)(OCC)SCSc1ccc(Cl)cc1,,27.9 µM (active)
CCOP(=S)(OCC)SCS(=O)(=O)CC,inactive,
CC(C)(C)c1ccccc1OP(=O)(Oc1ccccc1)Oc1ccccc1,inactive,
CC(O)C(F)(F)C(F)(F)F (stereo unspecified),inactive,
CC(O)C#N (stereo unspecified),,50 µM (active)
C=CC(=O)OCC(F)(F)C(F)F,inactive,
COP(=O)(O)OC,inactive,
N#Cc1ccc(O)cc1,inactive,
Nc1ccc(Sc2ccc(N)cc2)cc1,inactive,
NNC(N)=S,inactive,
CCOP(=S)(OCC)SCn1nnc2ccccc2c1=O,inactive,
C/C(=N\NC(=O)Nc1cc(F)cc(F)c1)c1ncccc1C(=O)O,inactive,
COP(=O)(CCC(=O)NCO)OC,,56.8 µM (active)
CC(C)Nc1ccc(Nc2ccccc2)cc1,,18 µM (active)
Cc1cc(C)c(C(=O)P(=O)(c2ccccc2)c2ccccc2)c(C)c1,,73.1 µM (active)
COP(N)(=S)OC,,32.4 µM (active)
O=C(O)C(F)(F)OC(F)(F)C(F)(F)OC(F)(F)F,inactive,
Cn1[nH]nnc1=S,inactive,
Cc1ccc(C(=O)Cl)cc1,inactive,
